The structures appear in SMILES notation. This is part of a sample that, as a whole, favours compounds with a hit. Of some 83,000 tested, about 20% had one in any assay.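 Method: cells in 96-well plates; compound added at one concentration; 48 h incubation; percent growth measured; values under 10 scored active.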 Calls of active or inactive are those of the source.

The results in this text go back to PubChem BioAssay (NCI).

This experiment relates to T-47D breast. Description: NCI-60 one-dose screen, 48 h (100 = growth as untreated, 0 = no growth, -100 = all killed). As to conditions: 10 µM unless noted.
In the case of `C=C(C)[C@@H]1CC[C@]2(C=O)CC[C@]3(C)[C@H](CC[C@@H]4[C@@]5(C)CCCNC(C)(C)[C@@H]5CC[C@]43C)[C@@H]12`, the growth was 57.8% (inactive).

Turning to `COc1cc(OC)cc(C2C3=C(COC3=O)Nc3cc(OC)ccc32)c1` (stereo not drawn), the growth was 68.8% (inactive). Take `CN1CCN(C(=O)[C@]2(C)CC[C@]3(C)CC[C@]4(C)C(=CC(=O)[C@@H]5[C@@]6(C)CCC(=O)NC(C)(C)[C@@H]6CC[C@]54C)[C@@H]3C2)CC1`: the growth is 79.9% (inactive). `COc1cc(C2CC(c3cccc(Nc4ccncc4)c3)=NN2c2cc(Cl)cc(Cl)c2)cc(OC)c1OC` (stereo not drawn): the growth is 26.7% (inactive).

As to `COc1ccc(-c2ncc(-c3ccccc3)[nH]2)cc1OC`, the growth was 102% (inactive).

For the compound `CC(C)(C)OC(=O)N1C/C(=C\c2ccoc2)C(=O)/C(=C/c2ccoc2)C1`, the growth is 82.4% (inactive).

With `Cc1ccc2nc3c(cc2c1)CSc1nnc(-c2ccc[nH]c2=S)n1N3`, the growth was 90.8% (inactive).

For the compound `COc1ccc(Nn2c(SCC(=O)Nc3nc(-c4ccc(Cl)cc4)cs3)nc(C)c2C)cc1`, the growth was 32.9% (inactive).

Regarding `C=C(C)[C@@H]1CC[C@]2(C(=O)NCCCN(CCC#N)CCC#N)CC[C@]3(C)[C@H](CC[C@@H]4[C@@]5(C)CCC(=O)C(C)(C)[C@@H]5CC[C@]43C)[C@@H]12`, the growth was 102% (inactive). Regarding `Cc1ccc(C2CC(c3cccc(Nc4ccncc4)c3)=NN2c2ccc(Cl)cc2)cc1` (stereo not drawn), the growth was -47.9% (active). In the case of `COc1cc(NCCCN(CC(C)C)C2CCCC2)c2ncccc2c1`, the growth is 29.9% (inactive). Take `COc1ccc(Cn2nc3c(c2-c2cc(OC)c(OC)c(OC)c2)-c2oncc2CC3)cc1`: the growth is 79.3% (inactive). With `O=S(=O)(c1ccc(N/N=C\c2ccccc2)cc1)c1ccc(N/N=C/c2ccccc2)cc1`, the growth is 56% (inactive). `CC1(C)[C@H](O)CC[C@]2(C)[C@@H]1CC[C@@]13C[C@@H](CC[C@H]12)[C@@](O)(CO)C3`: the growth is 105% (inactive). For `COc1ccccc1OCC(=O)N1CCCCCC1`, the growth was 103% (inactive).

As for `Cc1c2c(cc[n+]1Cc1ccccc1)c1ccc(OCc3ccccc3)cc1n2Cc1ccccc1`, the growth was -4.02% (active). As for `CCn1cc(C2NC(=O)c3ccccc3N2)c2cccc(C)c21` (stereo not drawn), the figure is 36.9% (inactive).

For the compound `O=C(Cc1ccc(/C=C/C(=O)c2ncc[nH]2)cc1)Nc1ccc(C(F)(F)F)cc1`, the growth is 29.2% (inactive). For `COc1cccc(C(Cc2ccccc2)Nc2ccccc2)c1OC` (stereo not drawn), the growth is 80.6% (inactive). For the compound `CCCCCCC/C=C/[C@H]1O[C@]2(O)C(=O)C=C3C[C@@H](O[C@@H]4O[C@H](CO)[C@@H](O)C(O)[C@@H]4O)C[C@@H]3[C@H]2C=C1C` (stereo partly drawn), the growth is -9.2% (active).

Turning to `CCOC(=O)N1CCc2c(sc3nc4nc[nH]n4c(=O)c23)C1`, the growth was 88.9% (inactive). As for `Cc1nccc2c3ccc(OCc4cn(-c5ccc(Cl)cc5)nn4)cc3n(CCCc3ccccc3)c12`, the figure is 74.7% (inactive); as for `O=C1Nc2c(ccc(Cl)c2Cl)/C1=C/c1ccc(O)cc1`, 61.2% (inactive); as for `C[C@@H]1CN(Cc2ccc(/C=C/c3n[nH]c4ccc5nc(-c6cn[nH]c6C(F)(F)F)c6c(c5c34)CCCC6)cc2)C[C@H](C)O1`, 49.8% (inactive). As for `COc1ccc(C(=O)c2cc3c(N)c(C(=O)Nc4cccc(OC)c4)sc3nc2C)cc1`, the figure is 62.6% (inactive); as for `COc1ccc(/C(=C\c2ccccc2)C(=O)O)cc1OC`, 85.7% (inactive); as for `C[C@]12CCc3nc(Nc4cccc(O)c4)sc3C1=CC[C@@H]1[C@@H]2CC[C@]2(C)/C(=N\NC(N)=S)CC[C@@H]12`, 19.5% (inactive).

With `COc1ccc(-c2c(-c3ccccc3)noc2N)cc1OC`, the growth was 99.6% (inactive). As for `COc1cc(-c2nc3occn3c2-c2ccnc(NCCNS(=O)(=O)c3ccc(Cl)cc3)n2)ccc1F`, the figure is 51.6% (inactive); as for `COc1cc(CCNc2nc3cc(N)cc(N)c3nc2-c2ccccc2)cc(OC)c1`, -31% (active).

Consider `CCC(=O)c1ccc(O)c(OC)c1`, for which the growth was 109% (inactive). Take `N#Cc1ccc(-c2ccc3c(c2)NC(=O)/C3=C\c2ccc[nH]2)cc1`: the growth is 9.73% (active). As for `C=C(C)[C@@H]1CC[C@]2(CO)CC[C@]3(C)[C@H](CC[C@@H]4[C@@]5(C)CCCNC(C)(C)[C@@H]5CC[C@]43C)[C@@H]12`, the figure is 36.5% (inactive). Take `CC(=O)c1c(C)[nH]c(-c2nc3ccc(N4CCN(C)CC4)cc3[nH]2)c1-c1ccccc1`: the growth was 20.3% (inactive).

For the compound `CC[C@H](C)[C@@H]1NC(=O)[C@H](Cc2ccc(O)cc2)N(C)C(=O)[C@H](Cc2ccccc2)NC(=O)CN(C)C(=O)[C@@H]2CCCN2C(=O)[C@@H](Cc2ccccc2)N(C)C(=O)[C@H](CC(C)C)NC1=O`, the growth is 0.772% (active). As for `NC(=O)c1cccc(-c2cc(C(N)=O)ccc2Cl)c1`, the growth is 33.9% (inactive). `N#C/C(=C\c1ccc(Br)cc1)n1nnc2cccc(F)c21`: the growth is 21.7% (inactive).

On to `CN1CCN(C(=O)OCc2nc3c(N4CCOCC4)nc(-c4ccccc4)nc3n2C)CC1`, for which the growth was -40.7% (active).
